# Source: PubChem
# HIF-2a block = HIF-2a reporter inhibitors, primary screen, luminescence, 786-0 RCC cells; inhibition, % at 18.8 µM; 786-0 RCC cells HIF-2a reporter, luciferase luminescence, overnight; actives 0.72% (n = 360,000);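 active = inhibition of the luminescence signal of 40% or more relative to plate controls, in a single-dose primary screen at 18.75 µM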
# Shn3 3UTR inh = reduction of Shn3 3'UTR firefly luciferase signal, primary screen, Schnurri-3 inhibitor project, cell-based, Clone20 osteoblasts, set 2; Clone20 osteoblast Shn3 3'UTR firefly luciferase, 24 h; inhibition, % at 12.5 µM; actives 0.52% (n = 360,000); AID 588674, 2011;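 active = mean inhibition of at least 75% with every replicate also reaching 75%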;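 note: 0% = median of neutral control wells and 100% = pilot-screen positive control compound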
# CF NFkB block = inhibitors of PAF-induced NF-kB signaling, primary screen, cell-based, GFP fluorescence, uHTS; actives 0.86% (n = 360,000); inhibition, % at 5 µM; KKLEB NF-kB-GFP reporter, GFP fluorescence overnight;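 active = at least 50% inhibition at 5 µM, scaled per plate between neutral and stimulator controls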;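 note: PAF is a Pseudomonas aeruginosa culture filtrate used as stimulus; plate controls were PAF-stimulated DMSO wells for no effect and unstimulated DMSO wells for full effect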
# TRPM1 prom inh = inhibitors of MITF-dependent TRPM1 promoter reporter, primary screen, cell-based, SK-MEL-5, single point, luciferase. inhibition, % at 12.5 µM. SK-MEL-5 TRPM1 promoter luciferase, 24 h. actives 0.83% (n = 330,000);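 active = mean inhibition across replicates of 60% or more, whatever share of single replicates reaches that level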
# KKLEB tox = cytotoxicity in KKLEB CF airway cells, primary screen, cytotoxicity control for CF NF-kB inhibitor project, cell-based, uHTS, fluorescence assay plates; activity change (cytotoxicity), % at 5 µM; KKLEB CF airway cells viability, ATPlite luminescence, overnight; hits give low values; cells stimulated with P. aeruginosa culture filtrate; actives 0.36% (n = 360,000);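 active = corrected activity change at or below -50% at 5 µM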
# Peg3 prom inh-1 = Peg3 promoter-driven luciferase inhibitors, primary screen, cell-based, HeLa, luciferase luminescence. HeLa PEG-Prom luciferase reporter, overnight. inhibition, % at 20 µM. actives 1.7% (n = 360,000);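 active = inhibition of at least 50% at 20 µM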
# Peg3 prom inh-2 = Peg3 promoter reporter inhibitors, retest, confirmation, cell-based, HeLa, luciferase reporter, single concentration; shares compounds with Peg3 prom inh-1; HeLa PEG-Prom luciferase reporter, luminescence, overnight; inhibition, % at 20 µM; actives 84% (n = 1,300); AID 602417, 2012;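 active = at 20 µM dose, 40% or more inhibition averaged across four replicates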
# * marks the source's active call; other numbers are inactive results; x = no result given. Hits are enriched below; roughly 2.8% of the tested compounds scored in any of these assays.
SMILES,HIF-2a block,Shn3 3UTR inh,CF NFkB block,TRPM1 prom inh,KKLEB tox,Peg3 prom inh-1,Peg3 prom inh-2
O=C(CCn1c(=O)oc2ccc(Cl)cc21)NCCCN1CCOCC1,10,-5,13,-1,-12,4,x
CCCn1c(=N)n(CC(=O)c2ccc(Cl)cc2)c2ccccc21,7,24,-11,16,-6,66*,60*
NC(=O)c1nsc(C(=O)N(c2ccccc2F)C(C(=O)NCc2ccccc2)c2ccc(O)cc2)c1N (stereo not given),32,2,90*,-1,-54*,75*,57*
Cc1c(NC(=O)c2ccc3c4c(cccc24)CC3)c(=O)n(-c2ccccc2)n1C,-8,12,-5,-4,4,9,x
Cc1c(C(=O)N2CCN(c3ccc(F)cc3)CC2)sc2ncnc(N3CCN(c4ccccn4)CC3)c12,6,30,5,36,-3,50*,87*
CC1CCCC(C)N1C(=C(Cl)Cl)C(=C1SCCS1)[N+](=O)[O-] (stereo not given),30,39,26,-20,-28,71*,59*
CCOc1ccc(S(=O)(=O)N(CC)CC(=O)NCc2cccnc2)cc1,7,-7,-17,-1,-3,-16,x
CC(C)N1C(=O)S/C(=C/c2ccc3c(c2)n(C)c(=O)n3C)C1=O,-82,2,-60,-42,5,-56,x
CN1CCC(NC(=O)c2cc(-c3cccc(Br)c3)nc3ccccc23)CC1,-19,-33,-11,-4,-4,105*,79*
Cc1[nH]nc(S(=O)CC(=O)O)c1[N+](=O)[O-] (stereo not given),24,-15,-17,-9,-4,51*,26
O=C(CCCN1C(=O)/C(=C/c2cccc(Br)c2)SC1=S)Nc1cccnc1,49*,-22,25,9,-9,76*,96*
O=C(COC(=O)CNC(=O)c1ccc(Cl)cc1Cl)NCc1ccco1,5,-1,-2,3,-3,-6,x
Cc1cc(C)cc(NC(=O)Cn2c(=O)oc3cc(S(=O)(=O)N4CCC(C)CC4)ccc32)c1,11,29,19,x,3,68*,44*
N#C/C(=C\c1ccc(OCc2ccc(C(=O)O)cc2)cc1)C(=O)N1CCOCC1,-20,54,-10,85*,-6,71*,76*
COCCn1c(-c2ccc(-c3ccc([N+](=O)[O-])cc3Br)o2)nc2c1c(=O)[nH]c(=O)n2CC(C)C,18,11,19,7,-6,52*,30
O=C1Nc2ccc(Br)cc2/C1=N\N=C\C1=C(N2CCOCC2)C(=C/c2ccccc2)/CC1,14,-16,13,30,8,30,x
COc1cc(C)nc(NCc2ccccc2)n1,1,-26,-8,-9,-10,-9,x
COc1ccc(/C=C/c2c([N+](=O)[O-])c(=O)n(C)c(=O)n2C)cc1OC,12,-30,17,1,0,0,x
CN(C)c1ccc(/C=N/NC(=O)c2nnn(-c3nonc3N)c2COc2ccc(F)cc2)cc1,14,6,0,-6,8,87*,51*
C=C1CCC2C(C)(C)[C@H](O)CC[C@@]2(C)[C@@H]1COc1cc(=O)oc2ccccc12 (stereo not given in full),7,-12,29,-14,-8,44,x
O=C(Nc1ccc2c(c1)OCO2)Nc1ccc2c(c1)OCO2,-214,-106,4,-71,0,-244,x
Cc1ccc(C(=O)OCC(=O)c2cc(C)n(CC3CCCO3)c2C)cc1 (stereo not given),-92,-73,-1,-61,5,-262,x
Cc1ccccc1NC(=O)C(=Cc1ccc(C(=O)O)cc1)C(=O)Nc1ccccc1C,42*,43,0,48,-44,59*,50*
COc1ccc(CNC(=O)Nc2nc(C(N)Cc3ccc(F)cc3)cs2)cc1 (stereo not given),9,68,7,x,-25,96*,98*
CCOC(=O)c1c(NC(=O)CSc2nnnn2-c2ccccc2OCC)sc2c1CC(C)(C)NC2(C)C,2,8,22,15,-7,79*,86*
SMILES,HIF-2a block,Shn3 3UTR inh,CF NFkB block,TRPM1 prom inh,KKLEB tox,Peg3 prom inh-1,Peg3 prom inh-2
CCC(c1ccc(O)c(O)c1)C(CC)c1ccc(O)c(O)c1 (stereo not given),79*,26,84*,1,-21,100*,98*
COc1ccccc1Nc1nc(NCc2ccco2)c2ccccc2n1,-80,16,4,x,-12,-47,x
COc1ccccc1CNCC(O)Cn1c2ccccc2c2ccccc21 (stereo not given),23,28,25,84*,-18,111*,97*
COc1ccc(NC(=O)CSc2nc(C(C)C)nc3c2c(=O)n(C)c(=O)n3C)c(OC)c1,9,14,21,-8,-5,21,x
Cc1ccc(/C=C/C(=O)c2c(C)nc3ccccn23)cc1,-135,9,18,-10,-9,-235,x
COc1cccc(Oc2nnnn2-c2ccccc2)c1,-166,-57,-2,-44,0,-205,x
O=c1ccc(-c2ccc(S(=O)(=O)Nc3ccc(F)cc3)o2)n[nH]1,12,-10,21,-4,-6,2,x
CC1=CC(=O)C(C(C)=Nc2ccccc2[N+](=O)[O-])C(=O)O1 (stereo not given),11,0,-2,-4,-10,11,x
COc1ccc(C(=O)NCC(=O)OCc2nc(N)nc(Nc3ccccc3C)n2)cc1,-8,-9,14,5,-3,4,x
Cn1cc(CN2CCCC(C(=O)Nc3ccc(-c4cccc(F)c4)cc3)C2)cn1 (stereo not given),6,14,11,-3,-13,53*,77*
O=C(COC(=O)c1c2c(nc3ccccc13)/C(=C\c1cccs1)CCC2)Nc1ccccc1,16,47,-38,-9,15,55*,60*
COc1ccc(C(=O)/C(C#N)=N/Nc2ccccc2[N+](=O)[O-])cc1,-135,6,36,11,-21,-3,x
C#CCN(C[C@@H]1[C@@H](OC(=O)NCc2ccccc2F)[C@@H](OC(=O)NCc2ccccc2F)Cn2c(=O)n(CCCCCC)c(=O)n21)S(=O)(=O)c1ccc(C)cc1,6,19,17,x,6,-1,x
Nc1ncn([C@@H]2O[C@H](CO)[C@@H](O)[C@H]2O)c(=O)n1,-85,-7,40,79*,-14,72*,50*
CCCc1nc2oc3c(Cl)ncnc3c2c2c1CCCC2,20,7,6,28,-8,99*,34
